Measurements reported in PubChem BioAssay (Tox21).
Records with an inconclusive call do not appear. Where a call stands in place of a potency, no number is given. A number with no mark means an inactive call. Active and inactive are the calls of the source. Unless noted, the call rests on the fitted dose curve; in most records, active means well fitted curve in the direction sought with a large enough effect in the repeat runs; inconclusive means weak or mixed curves; inactive means no such curve, though single readings can be large; an effect the other way counts as inactive or inconclusive.

Assays:
[1] = molecular target: Retinoic acid receptor RXR-alpha (Homo sapiens) (UniProt P19793); test: qHTS assay to identify small molecule agonists of the RXR signaling pathway (AID 1159527; calls by dose curve; further: nearly all actives have a fitted effect of over 35% in size; further: potency means the concentration at half of the fitted maximal effect)
Retinoic acid receptor RXR-alpha (Homo sapiens), sequence (P19793 whole entry, looked up): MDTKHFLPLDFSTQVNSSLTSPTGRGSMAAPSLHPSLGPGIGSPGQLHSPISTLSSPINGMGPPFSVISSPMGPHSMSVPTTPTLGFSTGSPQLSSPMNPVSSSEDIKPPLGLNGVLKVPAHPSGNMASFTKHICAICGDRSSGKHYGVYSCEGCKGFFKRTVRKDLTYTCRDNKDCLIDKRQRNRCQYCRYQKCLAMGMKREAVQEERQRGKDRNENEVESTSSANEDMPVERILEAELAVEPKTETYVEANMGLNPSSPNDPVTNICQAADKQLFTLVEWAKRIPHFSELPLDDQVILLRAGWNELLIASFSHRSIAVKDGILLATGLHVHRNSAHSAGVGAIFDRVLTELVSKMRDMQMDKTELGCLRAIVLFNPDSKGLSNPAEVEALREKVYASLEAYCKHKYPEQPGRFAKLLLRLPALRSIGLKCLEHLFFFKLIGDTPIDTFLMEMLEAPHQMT
Method in brief: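 Agonist mode; 9-cis retinoic acid positive control. HEK 293T UAS-bla reporter cells, 2% charcoal-stripped FBS, 16 hr compound exposure at 37 C/5% CO2. LiveBLAzer B/G FRET substrate 2 hr RT; ex 405, em 460/530 nm.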

[2] = qHTS assay to identify small molecule agonists of the RXR signaling pathway - cell viability counter screen (AID 1159529); further: series mostly up to about 77 µM; nearly all actives have a fitted effect of over 50% in size
Method in brief: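 Luminescence from CellTiter-Glo (30 min, RT) measured viability in the same wells as the beta-lactamase reporter readout. Cells: GeneBLAzer RXR-alpha HEK 293T, 2% charcoal-stripped FBS. Compound exposure 16 hr, 37 C.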

[3] = qHTS assay to identify small molecule antagonists of the retinoid acid receptor (RAR) signaling pathway - cell viability counter screen (AID 1159551); further: nearly all actives have a fitted effect of over 35% in size
Method in brief: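 C3RL4 cells were seeded overnight at 37 C, then treated with compounds plus 1 uM (final) retinol for 6 h at 37 C. Viability was read as ATP by CellTiter-Glo luminescence after 30 min at room temperature.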

[4] = qHTS assay to identify small molecule antagonists of the retinoic acid receptor (RAR) signaling pathway (AID 1159552; further: nearly all actives have a fitted effect of over 50% in size)
Method in brief: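 Luminescence from a RARE luciferase reporter in C3RL4 cells served as read-out. Cells received compounds together with 1 uM final retinol and incubated 6 hr at 37 C before detection reagent was added for 30 min at room temperature.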

[5] = qHTS assay to identify small molecule agonists of the retinoic acid receptor (RAR) signaling pathway (AID 1159553); further: potency means the concentration at half of the fitted maximal effect
Method in brief: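 C3RL4 cells carrying a RARE luciferase reporter were plated overnight at 37 C, then exposed to compounds in DMSO for 6 hr at 37 C and 5% CO2. Luminescence was read 30 min after luciferase reagent addition at room temperature.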

[6] = qHTS assay to identify small molecule antagonists of the estrogen related receptor (ERR) signaling pathway from Tox21 library - cell viability counter screen (AID 1224834); further: nearly all actives have a fitted effect of over 30% in size
Method in brief: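 ERR reporter cells were plated 6 h before compound addition, then exposed to test compounds in DMSO for 17.5 h at 37 C. Viability was read as CellTiter-Fluor fluorescence after a 30-minute incubation at 37 C.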

[7] = molecular target: Luciferin 4-monooxygenase (Photinus pyralis) (UniProt P08659); test: qHTS assay to identify small molecule inhibitors of firefly luciferase (AID 1224835); further: nearly all actives have a fitted effect of over 25% in size; further: potency means the concentration at half of the fitted maximal effect
Luciferin 4-monooxygenase (Photinus pyralis), sequence (P08659 whole entry, looked up): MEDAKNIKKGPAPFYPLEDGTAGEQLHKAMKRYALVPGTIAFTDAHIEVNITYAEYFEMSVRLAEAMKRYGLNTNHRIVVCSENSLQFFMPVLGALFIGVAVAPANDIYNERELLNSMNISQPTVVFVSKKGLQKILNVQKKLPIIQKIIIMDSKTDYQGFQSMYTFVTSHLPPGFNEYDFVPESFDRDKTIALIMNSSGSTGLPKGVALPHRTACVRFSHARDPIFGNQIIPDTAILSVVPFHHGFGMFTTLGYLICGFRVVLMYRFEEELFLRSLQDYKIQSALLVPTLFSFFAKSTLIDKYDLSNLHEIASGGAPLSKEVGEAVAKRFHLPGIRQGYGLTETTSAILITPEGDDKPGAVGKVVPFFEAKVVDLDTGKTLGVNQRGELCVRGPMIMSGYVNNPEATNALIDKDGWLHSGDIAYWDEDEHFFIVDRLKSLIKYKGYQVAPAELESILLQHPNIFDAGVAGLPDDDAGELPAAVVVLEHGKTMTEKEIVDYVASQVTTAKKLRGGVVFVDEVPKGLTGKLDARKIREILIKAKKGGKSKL
Method in brief: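 Quantitative HTS format; KM concentrations of both substrates. Purified P. pyralis FLuc activity quantified from luminescence images.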

[8] = qHTS assay to identify small molecule agonists of the constitutive androstane receptor (CAR) signaling pathway - cell viability counter screen (AID 1224836); further: series mostly up to about 92 µM; nearly all actives have a fitted effect of over 45% in size
Method in brief: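 Viability read-out: CellTiter-Fluor fluorescence after 23 h compound exposure at 37 C/5% CO2 in double-stable HepG2-CYP2B6-hCAR cells, with PK11195 present at 0.75 uM final; compounds tested in 15-point titration.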

[9] = qHTS assay to identify small molecule antagonists of the constitutive androstane receptor (CAR) signaling pathway - cell viability counter screen (AID 1224837); further: series mostly up to about 92 µM; nearly all actives have a fitted effect of over 45% in size
Method in brief: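 HepG2 cells stably expressing hCAR and a CYP2B6-2.2kb reporter were plated and pre-incubated 4 hr at 37 C/5% CO2, then given compounds at 15 concentrations plus 50 nM CITCO (final). After 23 hr, viability was read by CellTiter-Fluor fluorescence.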

[10] = molecular target: Nuclear receptor subfamily 1 group I member 3 (Homo sapiens) (UniProt Q14994); test: qHTS assay to identify small molecule antagonists of the constitutive androstane receptor (CAR) signaling pathway (AID 1224838); further: nearly all actives have a fitted effect of over 40% in size
Nuclear receptor subfamily 1 group I member 3 (Homo sapiens), sequence (Q14994 whole entry, looked up): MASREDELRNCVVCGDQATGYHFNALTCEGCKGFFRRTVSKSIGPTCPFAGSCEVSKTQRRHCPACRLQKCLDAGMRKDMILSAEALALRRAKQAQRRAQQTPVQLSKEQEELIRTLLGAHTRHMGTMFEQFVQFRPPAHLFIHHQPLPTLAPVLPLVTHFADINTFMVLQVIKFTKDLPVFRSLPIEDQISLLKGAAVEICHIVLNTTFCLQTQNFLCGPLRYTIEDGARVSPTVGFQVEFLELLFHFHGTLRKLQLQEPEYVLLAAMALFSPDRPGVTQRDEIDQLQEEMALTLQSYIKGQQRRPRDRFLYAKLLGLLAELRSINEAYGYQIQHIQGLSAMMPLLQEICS
Method in brief: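 HepG2 cells stably co-transfected with hCAR and a CYP2B6-2.2kb luciferase reporter were seeded 4 h before compound addition at 15 concentrations. Cells were stimulated with 50 nM CITCO (final) for 24 h at 37 C; luciferase luminescence was then read.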

[11] = molecular target: Nuclear receptor subfamily 1 group I member 3 (Homo sapiens) (UniProt Q14994); test: qHTS assay to identify small molecule agonists of the constitutive androstane receptor (CAR) signaling pathway (AID 1224839);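 further: HepG2 cells stably carrying human CAR and a CYP2B6 luciferase reporter; series mostly up to about 92 µM; nearly all actives have a fitted effect of over 15% in size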
Method in brief: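 Luminescence read-out (ONE-Glo, 30 min, room temperature) from double-stable HepG2-CYP2B6-hCAR cells exposed 24 h to 15-point compound series in presence of 0.75 uM PK11195 final.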

[12] = qHTS assay to identify small molecule antagonists of the estrogen related receptor signaling pathway with the pleiotropic PPARgamma coactivator (PGC) from Tox21 10K library - cell viability counter screen (AID 1224840; active means well fitted cell-killing curve with a large enough effect in the repeat runs, not every such curve was filed as active; further: nearly all actives have a fitted effect of over 40% in size)
Method in brief: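 PGC/ERR cells were seeded at 2,000 cells/well and left 6 hours at 37 C/5% CO2 before pin-tool addition of compounds in DMSO. After 17.5 hours at 37 C, CellTiter-Fluor was added and fluorescence read 30 minutes later.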

[13] = molecular target: Thyrotropin receptor (Homo sapiens) (UniProt P16473); test: qHTS assay to identify small molecule agonists of the thyroid stimulating hormone receptor (TSHR) signaling pathway (AID 1224843; calls by dose curve; further: nearly all actives have a fitted effect of over 45% in size)
Thyrotropin receptor (Homo sapiens), sequence (P16473 whole entry, looked up): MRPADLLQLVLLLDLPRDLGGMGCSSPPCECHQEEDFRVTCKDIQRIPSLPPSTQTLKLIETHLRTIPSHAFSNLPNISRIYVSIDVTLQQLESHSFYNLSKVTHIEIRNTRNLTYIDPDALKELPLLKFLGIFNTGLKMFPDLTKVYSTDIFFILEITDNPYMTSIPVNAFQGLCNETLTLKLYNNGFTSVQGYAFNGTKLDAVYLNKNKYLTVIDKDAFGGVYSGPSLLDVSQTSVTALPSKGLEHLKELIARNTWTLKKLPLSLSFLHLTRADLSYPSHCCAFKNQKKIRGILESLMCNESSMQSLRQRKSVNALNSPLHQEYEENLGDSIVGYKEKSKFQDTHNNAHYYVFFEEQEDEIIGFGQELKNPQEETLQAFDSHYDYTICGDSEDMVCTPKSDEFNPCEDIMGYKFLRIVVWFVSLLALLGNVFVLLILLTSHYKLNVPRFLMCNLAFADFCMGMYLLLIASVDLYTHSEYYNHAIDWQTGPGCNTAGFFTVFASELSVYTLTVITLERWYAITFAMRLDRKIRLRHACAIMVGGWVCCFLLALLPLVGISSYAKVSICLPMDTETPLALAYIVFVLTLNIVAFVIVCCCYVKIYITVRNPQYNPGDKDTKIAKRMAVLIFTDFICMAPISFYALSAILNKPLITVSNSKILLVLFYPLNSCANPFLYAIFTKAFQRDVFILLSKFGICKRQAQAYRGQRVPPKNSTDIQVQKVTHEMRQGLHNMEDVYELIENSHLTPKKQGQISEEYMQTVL
Method in brief: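 Cell line HEK293 with TSHR; density 800/well. Exposure 30 min RT. Readout HTRF cAMP (cAMP-d2/anti-cAMP-cryptate), 1 h RT before reading.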

[14] = qHTS assay to identify small molecule agonists of the hypoxia (HIF-1) signaling pathway - cell viability counter screen (AID 1224844; calls by dose curve; further: nearly all actives have a fitted effect of over 50% in size)
Method in brief: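 HRE-bla ME-180 cells in medium with 0.5% dialyzed FBS were preincubated 5 hrs at 37C, exposed to compounds for 17 hrs, then viability was read as CellTiter-Glo luminescence after 30 min at room temperature, in the reporter wells.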

[15] = qHTS assay to identify small molecule agonists of H2AX (AID 1224845; active means well fitted activation curve with a large enough effect in the signal ratio in the repeat runs, not every such curve was filed as active; the % refers to the signal ratio)
Method in brief: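 Wild-type CHO-K1 cells plated overnight, then exposed 3 hr at 37C to compounds at 15 concentrations (0.76% DMSO). Lysed, then HTRF anti-pH2AX(S139)-cryptate/anti-H2AX-d2 detection after 24 hr at room temperature; emissions 665 and 620 nm.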

[16] = qHTS assay to identify small molecule agonists of the hypoxia (HIF-1) signaling pathway (AID 1224846; active means well fitted activation curve with a large enough effect in the signal ratio in the repeat runs, not every such curve was filed as active; the % refers to the signal ratio)
Method in brief: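 HRE-bla ME-180 cells (beta-lactamase reporter under hypoxia response element) were plated at 2,000 cells/well in medium with 0.5% dialyzed FBS, rested 5 hrs, then given compounds in DMSO for 17 hrs at 37C, 5% CO2. Reporter induction was read with CCF4-AM FRET substrate.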

[17] = qHTS assay to identify small molecule agonists of H2AX - cell viability counter screen (AID 1224847; calls by dose curve; further: top concentration of the series differs between compounds; nearly all actives have a fitted effect of over 30% in size)
Method in brief: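 CHO-K1 wt, 1000 cells/well, o/n 37C; cpds 15 conc, 3 h 37C, 0.76% DMSO; CellTiter-Glo, 30 min RT, luminescence.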

[18] = qHTS assay to identify small molecule antagonists of the estrogen related receptor signaling pathway with the pleiotropic PPARgamma coactivator (PGC) from Tox21 10K library (AID 1224841; call rule not given here; further: series mostly up to about 92 µM; actives are mostly falling curves and most rising ones were filed inactive; nearly all actives have a fitted effect of over 50% in size)
Method in brief: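 PGC/ERR reporter cells were seeded at 2,000 cells/well and held 6 hours at 37 C/5% CO2 before pin-tool addition of compounds in DMSO. After 18 hours at 37 C, One-Glo was added and luminescence read after 30 minutes at room temperature.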

[19] = qHTS assay to identify small molecule agonists of the estrogen related receptor signaling pathway with the pleiotropic PPARgamma coactivator (PGC) from Tox21 10K library (AID 1224842); further: nearly all actives have a fitted effect of over 15% in size
Method in brief: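 PGC/ERR reporter cells (NTP line) were seeded 2,000 per well, rested 6 h at 37 C/5% CO2, then pin-dosed with compounds in DMSO for 18 h at 37 C; luciferase read by One-Glo luminescence after 30 min at room temperature.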

[20] = qHTS assay to identify small molecule antagonists of the estrogen related receptor (ERR) signaling pathway from Tox21 library (AID 1224848); further: nearly all actives have a fitted effect of over 50% in size
Method in brief: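 Screening used an ERR reporter line supplied by NTP, exposed for 18 h at 37 C to library compounds delivered in DMSO. Signal was luciferase luminescence developed with ONE-Glo at room temperature for 30 min.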

| SMILES | Potency [1] | outcome [2] | outcome [3] | outcome [4] | Potency [5] | outcome [6] | Potency [7] | outcome [8] | outcome [9] | Potency [10] | Potency [11] | outcome [12] | outcome [13] | outcome [14] | outcome [15] | outcome [16] | outcome [17] | outcome [18] | outcome [19] | Potency [20] |
| --- | --- | --- | --- | --- | --- | --- | --- | --- | --- | --- | --- | --- | --- | --- | --- | --- | --- | --- | --- | --- |
| Cn1c(=O)c2[nH]c(Br)nc2n(C)c1=O | inactive | inactive | inactive | inactive | inactive | inactive | inactive | inactive | inactive | inactive | inactive | inactive | inactive | inactive | inactive | inactive | inactive | – | – | – |
| CC1(C)O[C@H]2CC(=O)OC[C@]23[C@H]2CC[C@@]4(C)[C@H](c5ccoc5)OC(=O)[C@H]5O[C@]54[C@]2(C)C(=O)C[C@@H]13 | inactive | inactive | inactive | inactive | inactive | inactive | inactive | inactive | inactive | inactive | inactive | inactive | inactive | inactive | inactive | inactive | inactive | – | – | – |
| CCCCCCCCCOC(=O)c1ccccc1C(=O)OCCCCCCCCC | inactive | inactive | inactive | inactive | inactive | inactive | inactive | inactive | inactive | inactive | inactive | inactive | inactive | inactive | inactive | inactive | inactive | – | – | – |
| CCCCOC(=O)C(C)O (centres undefined) | inactive | inactive | inactive | inactive | inactive | inactive | inactive | inactive | inactive | inactive | inactive | inactive | inactive | inactive | inactive | inactive | inactive | – | – | – |
| CC(C)(C)NC[C@H](O)COc1cccc2c1CCCC2=O | inactive | inactive | inactive | inactive | inactive | inactive | inactive | inactive | inactive | inactive | inactive | inactive | – | inactive | inactive | – | inactive | inactive | inactive | inactive |
| C/C=C(\C)C(=O)OCCc1ccccc1 | inactive | inactive | inactive | inactive | 27.3 µM (active) | inactive | 7.1 µM (active) | inactive | inactive | inactive | inactive | inactive | – | inactive | inactive | inactive | inactive | inactive | inactive | inactive |
| OC[C@@H](O)C(O)[C@@H](O)CO (some centres undefined) | 1.57 µM (active) | inactive | inactive | inactive | inactive | inactive | inactive | inactive | inactive | inactive | inactive | inactive | – | inactive | inactive | inactive | inactive | inactive | inactive | inactive |
